Source: PubChem
Compounds with a hit are over-represented: about 12% of the library has one in this group of screens.
BAZ2B block = blocks human BAZ2B; Q9UIF8; AlphaScreen BAZ2B-H3K14Ac peptide displacement; Potency, µM (top dose mostly 114 µM), hits mostly inhibitors; actives 4.4% (n = 360,000); further: nearly all actives have a fitted effect of over 60% in size
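Inhibition is scored as reduced AlphaScreen emission. The BAZ2B/b-H3(5-23)K14Ac complex (50 nM each) in PBS pH 7.4, 0.01% Tween-20 meets compound (up to 110 uM) for 30 min at RT before bead addition.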
JMJD2A Tudor inh = inhibitors of human JMJD2A Tudor domain; actives 4.4% (n = 390,000); O75164; AlphaScreen JMJD2A-Tudor / H3K4me3 peptide binding; Potency, µM (highest dose often 114 µM), hits mostly inhibitors; further: nearly all actives have a fitted effect of over 50% in size
G9a block = G9a (human) methyltransferase inhibition; Q96KQ7; G9a H3K9 monomethylation, AlphaScreen, 2 h; Potency, µM (doses to about 102 µM), most hits filed as inhibitors; actives 8.8% (n = 350,000); further: nearly all actives have a fitted effect of over 75% in size
Target sequence (Q96KQ7 913-1193 limits assumed): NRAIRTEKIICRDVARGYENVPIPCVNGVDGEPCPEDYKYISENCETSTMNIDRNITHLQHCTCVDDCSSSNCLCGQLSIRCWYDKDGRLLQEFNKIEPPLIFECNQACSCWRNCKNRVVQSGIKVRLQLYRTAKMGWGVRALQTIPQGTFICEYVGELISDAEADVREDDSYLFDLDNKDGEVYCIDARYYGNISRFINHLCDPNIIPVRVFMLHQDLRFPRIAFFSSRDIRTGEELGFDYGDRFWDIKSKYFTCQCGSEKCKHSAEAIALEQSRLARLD
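Methyltransferase reactions run at room temperature for 2 h (20 nM enzyme, 500 nM biotin-H3K9 peptide, 20 uM SAM) after a 15 min compound preincubation; product detected by AlphaScreen beads and anti-H3K9me1 antibody.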
PLK1 PBD inh = blocks phosphopeptide binding to human PLK1 polo-box domain; P53350; Plk1 PBD binding of FITC phosphopeptide, fluorescence polarization; Potency, µM, hits mostly inhibitors; actives 2.8% (n = 360,000); AID 720504; further: series mostly up to about 57 µM; nearly all actives have a fitted effect of over 65% in size
HP1b binding inh = HP1-beta chromodomain-methylated histone interaction inhibition | AlphaScreen HP1-beta / biotin-H3K9me3 peptide binding | actives 0.56% (n = 390,000) | Potency, µM (top dose mostly 114 µM), most hits filed as inhibitors | P83916; further: nearly all actives have a fitted effect of over 70% in size
Target sequence (P83916 whole entry, looked up): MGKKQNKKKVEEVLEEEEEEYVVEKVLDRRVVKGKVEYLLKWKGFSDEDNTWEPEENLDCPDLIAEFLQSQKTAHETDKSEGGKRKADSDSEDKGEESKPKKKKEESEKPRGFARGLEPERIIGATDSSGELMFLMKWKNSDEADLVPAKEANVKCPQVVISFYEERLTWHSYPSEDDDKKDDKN
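Compound inhibition of the preformed complex between 50 nM HP1-beta and 50 nM biotinylated H3K9me3 peptide was read by AlphaScreen. Buffer was PBS pH 7.4 with 0.01% Tween-20. Incubations ran 30 min at room temperature, with 10 ug/mL donor/acceptor beads.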
PI5P4Ka inh = PI5P4K alpha (human) kinase inhibition. PI5P4Kalpha enzyme, ADP-Glo luminescence, 60 min; active compounds read low. AID 652105. max response, %. actives 1.2% (n = 330,000). P48426; active means max response of -50% or lower; inconclusive means between -30% and -50%; inactive means -30% or higher; further: value at the top dose of about 77 µM
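Reactions run in 0.038 M HEPES pH 7.4, 0.28 mM EGTA, 0.1% CHAPS and 5% DMSO, with PI5P4Kalpha, substrate, compound and 5 microM ATP final, one hour at room temperature. Readout is ADP-Glo luminescence.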
Numbers stand for hits; - = inactive; ? = inconclusive; . = no result given; [ ] = dose if it differs, or a comment. Unless noted, the call rests on the fitted dose curve; in most records, active means well fitted curve in the direction sought with a large enough effect; inconclusive means small, poorly fitted or top-dose-only effect, or another doubt; inactive means no such curve, though single readings can be large; an effect the other way counts as inactive or inconclusive.

SMILES	BAZ2B block	JMJD2A Tudor inh	G9a block	PLK1 PBD inh	HP1b binding inh	PI5P4Ka inh
COc1ccc(-c2nc3ccccc3o2)cc1NC(=O)COc1ccc(C(C)(C)C)cc1	-	-	-	.	-	.
CCOC(=O)C(C(=O)OCC)C(C)(C)/C(C)=N\Nc1ccc([N+](=O)[O-])cc1[N+](=O)[O-]	10µM	32µM	?	-	35µM	-
Cc1[nH]n(-c2ccccc2)c(=O)c1C(c1cccc([N+](=O)[O-])c1)c1c(C)[nH]n(-c2ccccc2)c1=O	28.2µM	?	35.5µM	23.8µM	-	-
OC(CNCCc1ccccc1)COc1ccc(OCC(O)CNCCc2ccccc2)cc1 (stereo not drawn)	-	?	.	-	-	-
N#Cc1ccc(OCC(=O)Nc2ccncc2)cc1	-	-	50µM	-	-	-
Cc1c(-c2nsc(NC(=O)c3ccccc3)n2)nnn1-c1ccc(C(F)(F)F)c(Cl)c1	-	-	-	.	-	.
O=C(OCC(=O)N1CCCc2ccccc21)c1ccc(S(=O)(=O)C(F)F)cc1	-	-	50µM	-	-	-
O=C(O)CNS(=O)(=O)Cc1ccccc1	-	-	-	-	-	-
COc1ccc(-c2cc(C(=O)Oc3ccc(C#N)cc3)no2)cc1	-	?	-	.	-	.
CCOc1ccc(CCNC(=O)CCCn2c(=O)c3cccn3c3cccnc32)cc1	-	-	-	.	-	.
Fc1ccc(NC(=S)Nc2cccc3ccccc23)cc1	?	-	79µM	-	-	-
CSCC[C@H](NC(=O)[C@@H]1Cc2ccccc2CN1)C(=O)NC(C)c1ccccc1 (stereo partly drawn)	-	?	22.4µM	-	-	-
CN(C)S(=O)(=O)Oc1cc(Cl)ccc1C(=O)Nc1ccc(F)cc1F	-	?	-	24µM	-	-
Cc1noc(C)c1C(=O)Nc1cccc(S(=O)(=O)N2CCCCC2)c1	-	-	-	-	-	-
COc1ccc(CN2CCN(CC3CC3)CC2CCO)c(C)c1C (stereo not drawn)	-	-	-	-	-	-
Cc1cc(-c2n[nH]c(=S)n2/N=C/c2ccc(Cl)c([N+](=O)[O-])c2)n[nH]1	?	40µM	1.4µM	?	-	-
COc1ccc(-n2nc3c(N4CCCC(C(=O)NCc5ccc(C)cc5)C4)nnc(C)c3c2C)cc1 (stereo not drawn)	50µM	56µM	?	.	-	.
CC1CCN(S(=O)(=O)c2ccc(C(=O)Nc3sc4c(c3C(N)=O)CC(C)(C)NC4(C)C)cc2)CC1	-	?	-	.	-	.
CCN(CC)c1ccc(/C=C(/C#N)C(=O)NC(C)C)o1	-	?	?	-	-	-
Cc1ccc(-c2nc(NCCCN(C)C)c3ccccc3n2)cc1	.	.	.	-	.	-
CCOC(=O)c1sc(NC(C)=O)nc1C	-	-	?	26.7µM	?	.
CC1=CC(C)(C)NC(=S)N1c1ccc(C)c(C)c1	-	-	-	-	-	-
COc1ccc(CCNC(=O)CS(=O)(=O)c2cn(CC(=O)N3CCCC3)c3ccccc23)cc1OC	.	-	50µM	-	-	-
COc1ccc(CCNC(=O)c2ccc(-c3ccc([N+](=O)[O-])cc3Cl)o2)cc1	-	?	35µM	-	-	-
CCOC(=O)N1CCN(CC(=O)c2ccc3c(c2)CCN3C(C)=O)CC1	-	-	32µM	-	-	-
SMILES	BAZ2B block	JMJD2A Tudor inh	G9a block	PLK1 PBD inh	HP1b binding inh	PI5P4Ka inh
c1cc(-c2ccoc2)n2ccnc2c1	.	.	.	-	.	-
O=C(NCCS(=O)(=O)N1CCN(c2ccc(F)cc2)CC1)c1cccc(C(F)(F)F)c1	-	-	-	.	-	.
O=C1CN(S(=O)(=O)c2cccc(Cl)c2Cl)CCN1	-	-	-	-	-	-
Cn1cccc1/C=C1\Cc2ccccc2C1=O	-	-	-	-	-	-
COc1cccc(-n2nc(C#N)c(Cl)cc2=O)c1	-	-	50µM	?	-	-
C[C@@H]1CN([C@H](C)CO)C(=O)c2cc(Br)cnc2O[C@H]1CN(C)C(=O)Nc1ccccc1F	.	.	.	-	.	-
COc1cc(-c2nc3n(n2)C(c2ccncc2)C2=C(CCCC2=O)N3)cc(OC)c1OC (stereo not drawn)	-	-	-	-	-	-
CCN(C(=O)c1cc2c(=O)oc3ccc(C)cc3c2s1)c1ccccc1C	-	-	-	.	-	.
NS(=O)(=O)c1ccc(NNC(=O)c2cccs2)cc1	-	-	10µM	-	-	-
CC(C)(C)c1cn(-c2ccc(F)cc2)c(=S)[nH]1	-	25.1µM	1.41µM	-	-	-
Cc1ccc(N2C(=O)C3C4CCC(O4)C3C2=O)c(OC(F)F)c1 (stereo not drawn)	-	-	-[2.33 µM]	-	-	-
Cc1cc(C(=O)CSC(C)c2nc3ccccc3c(=O)[nH]2)c(C)n1C (stereo not drawn)	-	-	50µM	-	-	-
C/C(=N\NC(=O)c1ccc(Cn2cc([N+](=O)[O-])cn2)o1)c1cccc(NC(=O)c2cccnc2)c1	-	-	-	-	-	-
Cc1ccc(NC(=O)CN2C(=O)S/C(=C\c3cccn3-c3cccc(C(=O)O)c3)C2=O)c(C)c1	40µM	22µM	?	24µM	50µM	?
O=C(NCc1ccccc1F)C1CCCN1C(=O)Nc1ccccc1 (stereo not drawn)	-	-	-	-	-	-
C=CCN(CC=C)Cc1c(O)ccc2c1oc(=O)c1ccccc12	.	8.91µM	.	-	?	.
COc1cc(-c2c(CCO)sc3ccccc23)cc(OC)c1OC	.	.	.	-	.	-
CCOc1ccc2nc(SCC(=O)Nc3cccc(S(=O)(=O)NC4=NCCCCC4)c3)[nH]c2c1	-	-	45µM	-	-	-
O=C(Nc1cc(Cl)ccc1-n1cncn1)c1ccc([N+](=O)[O-])s1	-	?	?	-	-	-
O=[N+]([O-])c1cc(S(=O)(=O)N2CCOCC2)ccc1N1CCCC1	-	-	-	-	-	-
Cc1ccc(-c2nnc(Nc3ccccc3)c3ccccc23)cc1S(=O)(=O)NCc1nc2ccccc2[nH]1	-	-	-	.	-	.
CCn1c(SCC(=O)c2c(N)n(C3CC3)c(=O)[nH]c2=O)nnc1-c1ccccc1OC	-	-	2µM	-	-	-
CCc1ccc(N(C(=O)CNC(=O)c2ccco2)C(C(=O)NC2CCCC2)c2cccnc2)cc1 (stereo not drawn)	-	50µM	-	?	-	-
COC(=O)c1cc(C#N)c(NCc2ccccc2)nc1C	-	?	-	3.4µM	?	?
O=C(NCCCN1CCOCC1)C1CCN(S(=O)(=O)c2ccccc2)CC1	-	-	-	-	-	-
